# Measured values taken from article PMC11006913.
# Numbering of substitutions follows the chain as printed.
# Assays:
# Assay in all cases: PBM; 200 nM protein, PBS
# Conditions in all cases: dsDNA, one strand shown
# HOXA7 [1] = biological target: HOXA7 (Homo sapiens, UniProt P31268 116-202)
# MSX2 [2] = biological target: MSX2 (Homo sapiens, UniProt P35548 130-214, R199I)
# MSX2 [3] = biological target: MSX2 (Homo sapiens, UniProt P35548 130-214)
# MSX2 [4] = biological target: MSX2 (Homo sapiens, UniProt P35548 130-214, F161Y)
# Sequence of MSX2 (Homo sapiens, UniProt P35548 130-214, F161Y) (P35548 130-214 F161Y): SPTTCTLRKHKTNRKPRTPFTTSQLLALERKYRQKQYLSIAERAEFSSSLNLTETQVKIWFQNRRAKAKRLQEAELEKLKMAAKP
# HOXA7 [5] = biological target: HOXA7 (Homo sapiens, UniProt P31268 116-202, W177C)
# Sequence of HOXA7 (Homo sapiens, UniProt P31268 116-202, W177C) (P31268 116-202 W177C): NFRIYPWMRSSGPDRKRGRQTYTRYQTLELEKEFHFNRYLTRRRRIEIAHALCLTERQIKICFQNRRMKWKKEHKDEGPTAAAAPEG
# PAX4 [6] = biological target: T1, PAX4 (Homo sapiens, UniProt O43316 9-242, R200K)
# T1 sequence: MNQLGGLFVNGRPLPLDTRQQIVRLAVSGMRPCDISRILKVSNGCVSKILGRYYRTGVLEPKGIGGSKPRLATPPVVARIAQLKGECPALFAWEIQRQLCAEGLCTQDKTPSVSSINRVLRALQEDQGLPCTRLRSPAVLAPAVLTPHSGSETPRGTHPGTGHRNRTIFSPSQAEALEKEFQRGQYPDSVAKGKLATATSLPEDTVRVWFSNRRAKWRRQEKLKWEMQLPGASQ
# PAX4 [7] = biological target: T2, PAX4 (Homo sapiens, UniProt O43316 9-242)
# T2 sequence: T1 sequence with K192R
# ALX1 [8] = biological target: ALX1 (Homo sapiens, UniProt Q15699 118-204, L144V)
# Sequence of ALX1 (Homo sapiens, UniProt Q15699 118-204, L144V) (Q15699 118-204 L144V): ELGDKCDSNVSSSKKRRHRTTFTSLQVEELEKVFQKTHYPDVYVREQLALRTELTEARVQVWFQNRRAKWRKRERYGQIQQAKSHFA
# PAX4 [9] = biological target: T3, PAX4 (Homo sapiens, UniProt O43316 9-242, R200Q)
# T3 sequence: T1 sequence with K192Q
# ALX1 [10] = biological target: ALX1 (Homo sapiens, UniProt Q15699 118-204, L144R)
# Sequence of ALX1 (Homo sapiens, UniProt Q15699 118-204, L144R) (Q15699 118-204 L144R): as the sequence (Q15699 118-204 L144V) above, with V27R counted along it
# PAX4 [11] = biological target: T4, PAX4 (Homo sapiens, UniProt O43316 9-242, F177V)
# T4 sequence: T1 sequence with F169V, K192R
# PAX4 [12] = biological target: T5, PAX4 (Homo sapiens, UniProt O43316 9-242, F177Y)
# T5 sequence: T1 sequence with F169Y, K192R
# VAX1 [13] = biological target: VAX1 (Homo sapiens, UniProt Q5SQQ9 86-172)
# Sequence of VAX1 (Homo sapiens, UniProt Q5SQQ9 86-172) (Q5SQQ9 86-172): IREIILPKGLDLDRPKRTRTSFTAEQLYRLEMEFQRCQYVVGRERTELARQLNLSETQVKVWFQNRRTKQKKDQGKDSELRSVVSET
# VAX1 [14] = biological target: VAX1 (Homo sapiens, UniProt Q5SQQ9 86-172, T142I)
# Sequence of VAX1 (Homo sapiens, UniProt Q5SQQ9 86-172, T142I) (Q5SQQ9 86-172 T142I): as the sequence (Q5SQQ9 86-172) above, with T57I counted along it
# PAX4 [15] = biological target: T6, PAX4 (Homo sapiens, UniProt O43316 9-242, R227W)
# T6 sequence: T1 sequence with K192R, R219W
# ALX1 [16] = biological target: ALX1 (Homo sapiens, UniProt Q15699 118-204)
# Sequence of ALX1 (Homo sapiens, UniProt Q15699 118-204) (Q15699 118-204): as the sequence (Q15699 118-204 L144V) above, with V27L counted along it
# VAX1 [17] = biological target: VAX1 (Homo sapiens, UniProt Q5SQQ9 86-172, K157R)
# Sequence of VAX1 (Homo sapiens, UniProt Q5SQQ9 86-172, K157R) (Q5SQQ9 86-172 K157R): as the sequence (Q5SQQ9 86-172) above, with K72R counted along it
# ALX4 [18] = biological target: ALX4 (Homo sapiens, UniProt Q9H161 200-286)
# Sequence of ALX4 (Homo sapiens, UniProt Q9H161 200-286) (Q9H161 200-286): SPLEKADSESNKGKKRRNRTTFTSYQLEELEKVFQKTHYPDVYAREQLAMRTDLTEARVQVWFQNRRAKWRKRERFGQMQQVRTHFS
# ALX4 [19] = biological target: ALX4 (Homo sapiens, UniProt Q9H161 200-286, Q225E)
# Sequence of ALX4 (Homo sapiens, UniProt Q9H161 200-286, Q225E) (Q9H161 200-286 Q225E): as the sequence (Q9H161 200-286) above, with Q26E counted along it
# HOXD13 [20] = biological target: HOXD13 (Homo sapiens, UniProt P35453 263-343, T313R)
# Sequence of HOXD13 (Homo sapiens, UniProt P35453 263-343, T313R) (P35453 263-343 T313R): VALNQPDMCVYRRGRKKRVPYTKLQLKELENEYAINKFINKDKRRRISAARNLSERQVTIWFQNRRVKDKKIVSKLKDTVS
# HOXD13 [21] = biological target: HOXD13 (Homo sapiens, UniProt P35453 263-343)
# Sequence of HOXD13 (Homo sapiens, UniProt P35453 263-343) (P35453 263-343): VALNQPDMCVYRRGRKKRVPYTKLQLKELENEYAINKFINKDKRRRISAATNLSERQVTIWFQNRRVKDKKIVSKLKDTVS
# HOXC10 = HOXC10 (Homo sapiens, UniProt Q9NYD6 254-340, K271E)
# Sequence of HOXC10 (Q9NYD6 254-340 K271E): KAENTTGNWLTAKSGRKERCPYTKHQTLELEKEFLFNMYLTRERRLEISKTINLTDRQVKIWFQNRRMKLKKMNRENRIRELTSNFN
# HOXD13 [22] = biological target: HOXD13 (Homo sapiens, UniProt P35453 263-343, T313A)
# Sequence of HOXD13 (Homo sapiens, UniProt P35453 263-343, T313A) (P35453 263-343 T313A): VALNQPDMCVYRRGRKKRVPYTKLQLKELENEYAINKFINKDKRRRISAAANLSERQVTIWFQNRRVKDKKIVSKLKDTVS
# NKX3-2 [23] = biological target: NKX3-2 (Homo sapiens, UniProt P78367 192-278, P234S)
# Sequence of NKX3-2 (Homo sapiens, UniProt P78367 192-278, P234S) (P78367 192-278 P234S): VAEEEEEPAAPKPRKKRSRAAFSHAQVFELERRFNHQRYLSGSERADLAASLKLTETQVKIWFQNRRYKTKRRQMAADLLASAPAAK
# NKX3-2 [24] = biological target: NKX3-2 (Homo sapiens, UniProt P78367 192-278)
# Sequence of NKX3-2 (Homo sapiens, UniProt P78367 192-278) (P78367 192-278): as the sequence (P78367 192-278 P234S) above, with S43P counted along it
# Sequence of HOXA7 (Homo sapiens, UniProt P31268 116-202) (P31268 116-202): as the sequence (P31268 116-202 W177C) above, with C62W counted along it
# Sequence of MSX2 (Homo sapiens, UniProt P35548 130-214, R199I) (P35548 130-214 R199I): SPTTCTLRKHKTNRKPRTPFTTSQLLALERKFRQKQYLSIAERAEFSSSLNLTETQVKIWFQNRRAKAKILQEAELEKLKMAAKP
# Sequence of MSX2 (Homo sapiens, UniProt P35548 130-214) (P35548 130-214): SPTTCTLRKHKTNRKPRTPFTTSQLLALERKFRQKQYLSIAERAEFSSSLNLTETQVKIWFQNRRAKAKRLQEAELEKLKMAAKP
sequence,measurement,setting,value
CGGTGTCC,binding signal,HOXA7 [1],"8.41 upbm affinity estimate (log intensity, higher = more binding, comparable within an allelic series)"
same,binding signal,MSX2 [2],"9.36 upbm affinity estimate (log intensity, higher = more binding, comparable within an allelic series)"
same,binding signal,MSX2 [3],"9.29 upbm affinity estimate (log intensity, higher = more binding, comparable within an allelic series)"
same,binding signal,MSX2 [4],"9.3 upbm affinity estimate (log intensity, higher = more binding, comparable within an allelic series)"
same,binding signal,HOXA7 [5],"8.4 upbm affinity estimate (log intensity, higher = more binding, comparable within an allelic series)"
CCTGGTCC,binding signal,HOXA7 [1],"8.3 upbm affinity estimate (log intensity, higher = more binding, comparable within an allelic series)"
same,binding signal,PAX4 [6],"9.07 upbm affinity estimate (log intensity, higher = more binding, comparable within an allelic series)"
same,binding signal,PAX4 [7],"9.15 upbm affinity estimate (log intensity, higher = more binding, comparable within an allelic series)"
same,binding signal,MSX2 [2],"9.44 upbm affinity estimate (log intensity, higher = more binding, comparable within an allelic series)"
same,binding signal,ALX1 [8],"6.39 upbm affinity estimate (log intensity, higher = more binding, comparable within an allelic series)"
same,binding signal,PAX4 [9],"9.31 upbm affinity estimate (log intensity, higher = more binding, comparable within an allelic series)"
same,binding signal,ALX1 [10],"6.31 upbm affinity estimate (log intensity, higher = more binding, comparable within an allelic series)"
same,binding signal,PAX4 [11],"9.26 upbm affinity estimate (log intensity, higher = more binding, comparable within an allelic series)"
same,binding signal,MSX2 [3],"9.47 upbm affinity estimate (log intensity, higher = more binding, comparable within an allelic series)"
same,binding signal,PAX4 [12],"9.15 upbm affinity estimate (log intensity, higher = more binding, comparable within an allelic series)"
same,binding signal,VAX1 [13],"7.22 upbm affinity estimate (log intensity, higher = more binding, comparable within an allelic series)"
same,binding signal,MSX2 [4],"9.52 upbm affinity estimate (log intensity, higher = more binding, comparable within an allelic series)"
same,binding signal,VAX1 [14],"7.32 upbm affinity estimate (log intensity, higher = more binding, comparable within an allelic series)"
same,binding signal,PAX4 [15],"9.31 upbm affinity estimate (log intensity, higher = more binding, comparable within an allelic series)"
same,binding signal,HOXA7 [5],"8.35 upbm affinity estimate (log intensity, higher = more binding, comparable within an allelic series)"
same,binding signal,ALX1 [16],"6.34 upbm affinity estimate (log intensity, higher = more binding, comparable within an allelic series)"
same,binding signal,VAX1 [17],"7.26 upbm affinity estimate (log intensity, higher = more binding, comparable within an allelic series)"
AGGCAGGC,binding signal,HOXA7 [1],"8.15 upbm affinity estimate (log intensity, higher = more binding, comparable within an allelic series)"
same,binding signal,PAX4 [6],"9.23 upbm affinity estimate (log intensity, higher = more binding, comparable within an allelic series)"
same,binding signal,PAX4 [7],"9.23 upbm affinity estimate (log intensity, higher = more binding, comparable within an allelic series)"
same,binding signal,PAX4 [9],"9.37 upbm affinity estimate (log intensity, higher = more binding, comparable within an allelic series)"
same,binding signal,PAX4 [11],"9.22 upbm affinity estimate (log intensity, higher = more binding, comparable within an allelic series)"
same,binding signal,PAX4 [12],"9.34 upbm affinity estimate (log intensity, higher = more binding, comparable within an allelic series)"
same,binding signal,PAX4 [15],"9.36 upbm affinity estimate (log intensity, higher = more binding, comparable within an allelic series)"
same,binding signal,HOXA7 [5],"8.3 upbm affinity estimate (log intensity, higher = more binding, comparable within an allelic series)"
ACCCAGCC,binding signal,HOXA7 [1],"8.44 upbm affinity estimate (log intensity, higher = more binding, comparable within an allelic series)"
same,binding signal,ALX4 [18],"8.13 upbm affinity estimate (log intensity, higher = more binding, comparable within an allelic series)"
same,binding signal,ALX4 [19],"8.18 upbm affinity estimate (log intensity, higher = more binding, comparable within an allelic series)"
same,binding signal,VAX1 [13],"7.07 upbm affinity estimate (log intensity, higher = more binding, comparable within an allelic series)"
same,binding signal,VAX1 [14],"7.26 upbm affinity estimate (log intensity, higher = more binding, comparable within an allelic series)"
same,binding signal,HOXA7 [5],"8.42 upbm affinity estimate (log intensity, higher = more binding, comparable within an allelic series)"
same,binding signal,VAX1 [17],"7 upbm affinity estimate (log intensity, higher = more binding, comparable within an allelic series)"
CGAGGACG,binding signal,HOXA7 [1],"8.54 upbm affinity estimate (log intensity, higher = more binding, comparable within an allelic series)"
same,binding signal,HOXA7 [5],"8.4 upbm affinity estimate (log intensity, higher = more binding, comparable within an allelic series)"
ATATAAAA,binding signal,HOXA7 [1],"9.79 upbm affinity estimate (log intensity, higher = more binding, comparable within an allelic series)"
same,binding signal,HOXD13 [20],"10.9 upbm affinity estimate (log intensity, higher = more binding, comparable within an allelic series)"
same,binding signal,HOXD13 [21],"11.8 upbm affinity estimate (log intensity, higher = more binding, comparable within an allelic series)"
same,binding signal,HOXC10,"11.3 upbm affinity estimate (log intensity, higher = more binding, comparable within an allelic series)"
same,binding signal,HOXD13 [22],"11.7 upbm affinity estimate (log intensity, higher = more binding, comparable within an allelic series)"
same,binding signal,HOXA7 [5],"8.84 upbm affinity estimate (log intensity, higher = more binding, comparable within an allelic series)"
CGGCGTTC,binding signal,HOXA7 [1],"8.31 upbm affinity estimate (log intensity, higher = more binding, comparable within an allelic series)"
same,binding signal,ALX1 [8],"6.29 upbm affinity estimate (log intensity, higher = more binding, comparable within an allelic series)"
same,binding signal,ALX1 [10],"6.24 upbm affinity estimate (log intensity, higher = more binding, comparable within an allelic series)"
same,binding signal,HOXA7 [5],"8.26 upbm affinity estimate (log intensity, higher = more binding, comparable within an allelic series)"
same,binding signal,NKX3-2 [23],"10.4 upbm affinity estimate (log intensity, higher = more binding, comparable within an allelic series)"
same,binding signal,ALX1 [16],"6.31 upbm affinity estimate (log intensity, higher = more binding, comparable within an allelic series)"
same,binding signal,NKX3-2 [24],"10.4 upbm affinity estimate (log intensity, higher = more binding, comparable within an allelic series)"
AAGGACTG,binding signal,HOXA7 [1],"8.44 upbm affinity estimate (log intensity, higher = more binding, comparable within an allelic series)"
same,binding signal,HOXA7 [5],"8.4 upbm affinity estimate (log intensity, higher = more binding, comparable within an allelic series)"
AGGTCAGA,binding signal,HOXA7 [1],"8.56 upbm affinity estimate (log intensity, higher = more binding, comparable within an allelic series)"
same,binding signal,HOXA7 [5],"8.58 upbm affinity estimate (log intensity, higher = more binding, comparable within an allelic series)"
CGCAGGTC,binding signal,HOXA7 [1],"8.46 upbm affinity estimate (log intensity, higher = more binding, comparable within an allelic series)"
same,binding signal,HOXA7 [5],"8.44 upbm affinity estimate (log intensity, higher = more binding, comparable within an allelic series)"
CGCTGTGC,binding signal,HOXA7 [1],"8.49 upbm affinity estimate (log intensity, higher = more binding, comparable within an allelic series)"
same,binding signal,HOXA7 [5],"8.35 upbm affinity estimate (log intensity, higher = more binding, comparable within an allelic series)"
CATTTTAA,binding signal,HOXA7 [1],"9.97 upbm affinity estimate (log intensity, higher = more binding, comparable within an allelic series)"
same,binding signal,HOXA7 [5],"8.79 upbm affinity estimate (log intensity, higher = more binding, comparable within an allelic series)"
CATTTACA,binding signal,HOXA7 [1],"9.74 upbm affinity estimate (log intensity, higher = more binding, comparable within an allelic series)"
same,binding signal,HOXA7 [5],"8.8 upbm affinity estimate (log intensity, higher = more binding, comparable within an allelic series)"
CGGGTGCC,binding signal,HOXA7 [1],"8.6 upbm affinity estimate (log intensity, higher = more binding, comparable within an allelic series)"
same,binding signal,HOXA7 [5],"8.41 upbm affinity estimate (log intensity, higher = more binding, comparable within an allelic series)"
AAATTACG,binding signal,HOXA7 [1],"10.3 upbm affinity estimate (log intensity, higher = more binding, comparable within an allelic series)"
same,binding signal,HOXA7 [5],"8.82 upbm affinity estimate (log intensity, higher = more binding, comparable within an allelic series)"
ACCTAATC,binding signal,HOXA7 [1],"9.7 upbm affinity estimate (log intensity, higher = more binding, comparable within an allelic series)"
same,binding signal,HOXA7 [5],"8.88 upbm affinity estimate (log intensity, higher = more binding, comparable within an allelic series)"
AGGCCCAG,binding signal,HOXA7 [1],"8.42 upbm affinity estimate (log intensity, higher = more binding, comparable within an allelic series)"
same,binding signal,HOXA7 [5],"8.28 upbm affinity estimate (log intensity, higher = more binding, comparable within an allelic series)"
CAAAGCGG,binding signal,HOXA7 [1],"8.47 upbm affinity estimate (log intensity, higher = more binding, comparable within an allelic series)"
same,binding signal,HOXA7 [5],"8.45 upbm affinity estimate (log intensity, higher = more binding, comparable within an allelic series)"
TCATTTCA,binding signal,HOXA7 [1],"9.51 upbm affinity estimate (log intensity, higher = more binding, comparable within an allelic series)"
same,binding signal,HOXA7 [5],"8.76 upbm affinity estimate (log intensity, higher = more binding, comparable within an allelic series)"
CCATTTAA,binding signal,HOXA7 [1],"10.5 upbm affinity estimate (log intensity, higher = more binding, comparable within an allelic series)"
same,binding signal,HOXA7 [5],"8.76 upbm affinity estimate (log intensity, higher = more binding, comparable within an allelic series)"
CCATGCTC,binding signal,HOXA7 [1],"8.55 upbm affinity estimate (log intensity, higher = more binding, comparable within an allelic series)"
same,binding signal,HOXA7 [5],"8.51 upbm affinity estimate (log intensity, higher = more binding, comparable within an allelic series)"
ACCTCGCT,binding signal,HOXA7 [1],"8.51 upbm affinity estimate (log intensity, higher = more binding, comparable within an allelic series)"
same,binding signal,HOXA7 [5],"8.51 upbm affinity estimate (log intensity, higher = more binding, comparable within an allelic series)"
AATTGTAA,binding signal,HOXA7 [1],"9.73 upbm affinity estimate (log intensity, higher = more binding, comparable within an allelic series)"
same,binding signal,HOXA7 [5],"8.68 upbm affinity estimate (log intensity, higher = more binding, comparable within an allelic series)"
GAGCCAGC,binding signal,HOXA7 [1],"8.52 upbm affinity estimate (log intensity, higher = more binding, comparable within an allelic series)"
same,binding signal,HOXA7 [5],"8.41 upbm affinity estimate (log intensity, higher = more binding, comparable within an allelic series)"
CGTGCAAG,binding signal,HOXA7 [1],"8.47 upbm affinity estimate (log intensity, higher = more binding, comparable within an allelic series)"
same,binding signal,HOXA7 [5],"8.43 upbm affinity estimate (log intensity, higher = more binding, comparable within an allelic series)"
AGACGGCG,binding signal,HOXA7 [1],"8.6 upbm affinity estimate (log intensity, higher = more binding, comparable within an allelic series)"
same,binding signal,HOXA7 [5],"8.4 upbm affinity estimate (log intensity, higher = more binding, comparable within an allelic series)"
ATCATCTA,binding signal,HOXA7 [1],"9.36 upbm affinity estimate (log intensity, higher = more binding, comparable within an allelic series)"
same,binding signal,HOXA7 [5],"8.74 upbm affinity estimate (log intensity, higher = more binding, comparable within an allelic series)"
AGCGCCGA,binding signal,HOXA7 [1],"8.38 upbm affinity estimate (log intensity, higher = more binding, comparable within an allelic series)"
same,binding signal,HOXA7 [5],"8.29 upbm affinity estimate (log intensity, higher = more binding, comparable within an allelic series)"
